The source made the active and inactive calls.

Test [1] deals with Plasmodium falciparum Sir2 (PF13_0152, Sir2A). Description: pfSir2 binders on small-molecule microarrays, primary screen, biochemical, small-molecule microarray, 635 nm fluorescence (AID 1098).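 Further: score merges spot fluorescence intensity with its signal-to-noise ratio.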 As to conditions: small-molecule microarray binding, fluorescence 635 nm; higher = more signal.
Test [2] can be described thus: small-molecule microarray binders of probe aDKK1, primary screen, biochemical, biotinylated probe, 635/667 nm fluorescence (AID 1099).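 Further: score merges 667nm spot fluorescence with signal to noise across triplicate slides; reference of the scale not given here.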 Conditions: higher = more signal.
Test [3] can be described thus: small-molecule microarray binders of probe aCHRDL2, primary screen, biochemical, biotinylated probe, 635/667 nm fluorescence (AID 1100). As to conditions: higher = more signal.
A short description of test [4]: splicing luciferase reporter signal modulators, primary screen, spliceosome inhibition project, cell-based, HEK293, splice +/- reporter (AID 1101).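 Further: HEK293 cells carrying a splicing-competent luciferase reporter gene; test concentration not given here.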 As to conditions: luminescence, 24 h, higher = more signal, called active from +8 up or from −8 down. Background: A reporter such as luciferase makes a cellular process visible.
For test [5], the target named is Fibroblast growth factor 10 (Homo sapiens) (UniProt O15520). As to the kind of experiment: FGF10 binders on small-molecule microarrays, primary screen, biochemical, small-molecule microarray, 635 nm fluorescence (AID 1102). Conditions: FGF10 binding, fluorescence 635 nm, higher = more signal.
Sequence of Fibroblast growth factor 10 (Homo sapiens) (O15520 whole entry, looked up): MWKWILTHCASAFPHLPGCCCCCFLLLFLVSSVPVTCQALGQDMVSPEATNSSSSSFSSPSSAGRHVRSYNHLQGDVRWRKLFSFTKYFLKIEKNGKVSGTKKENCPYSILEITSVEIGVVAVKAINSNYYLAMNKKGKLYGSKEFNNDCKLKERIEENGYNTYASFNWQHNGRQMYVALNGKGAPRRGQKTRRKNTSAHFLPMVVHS
The test system of test [6] is glycogen synthase kinase-3 (GSK3A per assay name; protocol says GSK3B). Description: GSK3 binders on small-molecule microarrays, primary screen, biochemical, small-molecule microarray, 635 nm fluorescence, GSK3A (AID 1103). Further: the record names both GSK3A and GSK3B. Conditions: small-molecule microarray binding, fluorescence 635 nm; higher = more signal.
The target of test [7] is Epidermal growth factor receptor (Homo sapiens) (UniProt P00533). As to the kind of experiment: EGFR binders on small-molecule microarrays, primary screen, biochemical, small-molecule microarray, 635 nm fluorescence (AID 1104).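 Further: score merges 667 nm emission intensity with spot signal to noise over triplicate slides.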 Conditions: EGFR binding, higher = more signal.
Sequence of Epidermal growth factor receptor (Homo sapiens) (P00533 whole entry, looked up): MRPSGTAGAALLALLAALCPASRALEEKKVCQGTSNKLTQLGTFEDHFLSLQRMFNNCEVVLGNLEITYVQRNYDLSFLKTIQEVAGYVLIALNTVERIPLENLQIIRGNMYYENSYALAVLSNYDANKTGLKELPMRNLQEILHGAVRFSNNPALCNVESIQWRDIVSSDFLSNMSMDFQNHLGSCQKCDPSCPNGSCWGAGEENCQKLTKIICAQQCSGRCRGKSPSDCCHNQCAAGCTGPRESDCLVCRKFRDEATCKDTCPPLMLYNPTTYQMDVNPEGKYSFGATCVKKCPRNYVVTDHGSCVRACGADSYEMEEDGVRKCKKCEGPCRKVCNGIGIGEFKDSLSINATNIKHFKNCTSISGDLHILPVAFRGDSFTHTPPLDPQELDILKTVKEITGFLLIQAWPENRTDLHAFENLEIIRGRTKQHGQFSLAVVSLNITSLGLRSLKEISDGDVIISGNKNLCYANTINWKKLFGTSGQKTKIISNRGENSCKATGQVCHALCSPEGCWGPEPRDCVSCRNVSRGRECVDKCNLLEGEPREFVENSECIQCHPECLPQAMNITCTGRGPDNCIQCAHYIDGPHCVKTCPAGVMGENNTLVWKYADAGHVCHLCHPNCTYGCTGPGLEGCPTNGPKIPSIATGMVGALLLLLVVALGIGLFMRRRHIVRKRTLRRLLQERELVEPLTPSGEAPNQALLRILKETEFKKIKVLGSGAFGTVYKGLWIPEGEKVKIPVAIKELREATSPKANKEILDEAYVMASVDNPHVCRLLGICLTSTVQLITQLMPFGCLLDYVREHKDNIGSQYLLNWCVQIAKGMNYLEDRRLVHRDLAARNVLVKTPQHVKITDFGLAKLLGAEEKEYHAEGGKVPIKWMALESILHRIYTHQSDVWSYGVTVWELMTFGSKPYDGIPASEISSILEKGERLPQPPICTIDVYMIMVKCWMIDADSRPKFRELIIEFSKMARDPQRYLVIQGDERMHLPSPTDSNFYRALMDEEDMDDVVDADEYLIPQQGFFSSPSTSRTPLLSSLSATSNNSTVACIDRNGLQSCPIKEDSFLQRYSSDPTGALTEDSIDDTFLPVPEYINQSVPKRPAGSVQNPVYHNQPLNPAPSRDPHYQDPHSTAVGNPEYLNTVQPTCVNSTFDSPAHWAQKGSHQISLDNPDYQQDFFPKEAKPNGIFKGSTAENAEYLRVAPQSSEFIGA
For test [8], the target named is Follistatin-related protein 3 (Homo sapiens) (UniProt O95633). Description: FSTL3 binders on small-molecule microarrays, primary screen, biochemical, small-molecule microarray, 635 nm fluorescence (AID 1105).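 Further: score merges emission near 667 nm and signal to noise per printed spot across three slides.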 As to conditions: FSTL3 binding, higher = more signal.
Sequence of Follistatin-related protein 3 (Homo sapiens) (O95633 whole entry, looked up): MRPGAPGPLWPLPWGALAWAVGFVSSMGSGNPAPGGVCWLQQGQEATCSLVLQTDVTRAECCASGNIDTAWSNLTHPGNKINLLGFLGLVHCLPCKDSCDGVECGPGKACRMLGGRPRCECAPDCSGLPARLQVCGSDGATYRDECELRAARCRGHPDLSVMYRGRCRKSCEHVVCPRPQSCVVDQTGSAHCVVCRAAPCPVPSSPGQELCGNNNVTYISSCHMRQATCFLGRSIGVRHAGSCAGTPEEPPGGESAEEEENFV
Test [9] concerns the target Dickkopf-related protein 1 (Homo sapiens) (UniProt O94907). Description: DKK1 binders on small-molecule microarrays, primary screen, biochemical, small-molecule microarray, 635 nm fluorescence scan (AID 1106).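 Further: score merges emission near 667 nm with signal to noise over three replicate slides.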 Conditions: DKK1 binding, higher = more signal.
The subject of test [10] is Inhibin beta A chain (activin A). As to the kind of experiment: INHBA (activin A) binders on microarrays, primary screen, biochemical, small-molecule microarray, 635 nm fluorescence scan (AID 1107).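 Further: mouse activin A protein probed at 4.33 µg/mL on printed slides; score merges bound-protein fluorescence near 667 nm with spot signal-to-noise.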 Conditions: small-molecule microarray binding, higher = more signal.

Sequence of Dickkopf-related protein 1 (Homo sapiens) (O94907 whole entry, looked up): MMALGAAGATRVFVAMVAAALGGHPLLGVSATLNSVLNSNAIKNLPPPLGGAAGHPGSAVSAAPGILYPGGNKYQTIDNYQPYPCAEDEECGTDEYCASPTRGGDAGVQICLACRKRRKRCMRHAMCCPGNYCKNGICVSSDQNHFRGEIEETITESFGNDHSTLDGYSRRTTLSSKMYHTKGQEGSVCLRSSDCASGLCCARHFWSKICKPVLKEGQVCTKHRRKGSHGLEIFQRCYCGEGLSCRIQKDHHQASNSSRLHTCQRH

`O=C1[C@@H]2[C@@H](CC(COc3ccccc3)=C3[C@@H](CCc4ccccc4)OB(O)C[C@@H]32)C(=O)N1Cc1ccccc1`: the composite z-score in [1] is 0.393; in test [2], -0.185; in test [3], -0.23; in test [5] it was 0.747; in test [6] it was 0.081; in [7] it was 0.292. Besides, the composite z-score in test [8] was 0.163; in test [9], 0.147; in test [10] it was 0.343. Besides, the z-score in [4] is -0.74 (inactive).
Take `CCOC(=O)C=Cc1cc(F)ccc1O`: the composite z-score in test [1] is 0.188; in test [2] it was -0.137; in test [3], -0.31; in test [5], 0.168; in [6] it was -0.126; in [7], 0.0683. In addition, the composite z-score is 0.0871 in [8], -0.258 in [9] and 0.835 in test [10]. For the same molecule, in test [4], the z-score was -1.37 (inactive).
For `[N-]=[N+]=NC[C@H](Cc1ccccc1)NC(=O)c1ccccc1`, the composite z-score is -0.554 in test [1]; -0.124 in test [2]; -0.414 in test [3]; -0.0183 in test [5]; -0.089 in test [6]; 0.0214 in test [7]. The values for the composite z-score in [8], in [9] and in test [10] were -0.394, 0.0359 and 0.382, respectively. Further, the z-score in [4] was -0.0894 (inactive).
In the case of `C[C@@H]1ON(c2ccc(I)cc2)[C@H](c2ccc(OC(=O)OC(C)(C)C)cc2)[C@H]1C(=O)N1C(=O)OC[C@H]1Cc1ccccc1`, the composite z-score in [1] was 0.718; in test [2], -0.14; in test [3], -0.345; in test [5], 0.367; in test [6], 1.07; in [7], 0.458. Further, the composite z-score in [8] came to 0.872; in test [9], 0.567; in test [10], 0.0676. Moreover, the z-score in [4] is -1.78 (inactive).
As to `O=C1C2C=CC(C(O)C=Cc3ccc([N+](=O)[O-])cc3)N(Nc3ccccc3)C2C(=O)N1c1ccccc1` (stereo not given), the composite z-score in test [1] was 1.37; in [2], -0.0814; in [3], 0.689; in [5] it was 1.07; in [6], 1.16; in test [7], 0.244. Also, the composite z-score in [8] is 1.31; in test [9] it was 0.419; in test [10], 1.06. For the same molecule, the z-score in [4] was 0.649 (inactive).
With `O=C(N1CCOCC1)[C@@]1(CCS(=O)(=O)c2ccccc2)N=C(c2ccc(OCCCO)cc2)O[C@H]1c1ccccc1`, the composite z-score in test [1] was 1.64; in test [2], 1.42; in [3], 1.33; in test [5], 0.646; in test [6] it was 1.22; in [7], -0.412. The composite z-score is 0.424 in test [8], -0.383 in test [9] and 0.382 in [10]. The z-score in test [4] is 2.21 (inactive).
On to `C=C(C(=O)CC[C@@H](OC(=O)c1ccccc1-c1ccccc1C(=O)O)c1ccccc1OCCO)C(C)C`, for which the composite z-score in [1] was 1.07; in test [2], -0.232; in test [3], -0.463; in test [5] it was 1.53; in [6], 0.645; in [7] it was 0.354. Also, the composite z-score came to 1.38 in test [8], 0.73 in test [9] and 1.26 in test [10]. Also, the z-score in [4] is 1.58 (inactive).
Turning to `CC(C)C[C@@H]1NC(=O)CNC(=O)[C@@]23C(=O)N[C@@H](Cc4ccccc4)C2[C@H](C)[C@@]2(C)O[C@H]2C3/C=C/C/C=C\CNC1=O` (stereo not given in full), the composite z-score in test [1] was 0.15; in [2], -0.212; in [3], -0.445; in [5] it was 0.569; in test [6], 1.15; in [7], 0.366. The composite z-score in test [8] stood at 1.04; in test [9] it was 0.568; in test [10], 1.25. Besides, the z-score in test [4] is 0.426 (inactive).
Take `CC(C)C[C@@H]1NC(=O)[C@@H]2C[C@H](C(=O)NCCCCCC[N+](C)(C)C)[C@H](c3cccc(OCCO)c3)N2C1=O`: the composite z-score in test [1] was 1.78; in test [2], -0.294; in test [3], 0.512; in test [5], 0.225; in test [6], 0.221; in test [7], -0.138. Besides, the composite z-score in [8] was -0.168; in test [9], 0.449; in test [10] it was 0.327. Besides, the z-score in [4] is -0.261 (inactive).
Consider `COCCOC(=O)N1C(=O)[C@@]2(c3cc(C#CCNC(N)=O)ccc31)[C@H](c1ccc(O)cc1)N1[C@H](c3ccccc3)[C@H](c3ccccc3)OC(=O)[C@H]1[C@@H]2C(N)=O`, for which the composite z-score in test [1] was -0.583; in test [2] it was -0.224; in [3], 0.444; in test [5], -1.62; in test [6], -1.32; in test [7], -1.9. Further, the composite z-score in [8] was -2.16; in test [9], -1.86; in test [10], -1.08. In addition, the z-score in test [4] was 0.00136 (inactive).
For the molecule `O=C1[C@@]23C=C(Br)[C@H](C[C@@H]2COC3)[C@@]12CO2`, the composite z-score is 0.35 in [1]; -0.419 in test [2]; -0.555 in [3]; 0.266 in test [5]; 0.638 in [6]; 0.566 in [7]. Moreover, the composite z-score in test [8] worked out at 0.514; in [9] it was 0.449; in [10] it was 0.262. Moreover, in test [4], the z-score is 0.536 (inactive).
On to `Cc1cccc([C@H]2C[C@H]3C(Br)=C[C@@H]2C(=O)[C@]32CO2)c1`, for which the composite z-score in [1] is -0.256; in test [2], -0.423; in test [3], -0.0607; in test [5], -0.711; in [6] it was -0.869; in test [7], -0.0431. In addition, the composite z-score is -0.412 in test [8], 0.404 in test [9] and 1.37 in test [10]. Moreover, the z-score in test [4] is -0.517 (inactive).
In the case of `COc1ccc([Si](C)(C)[C@@H]2[C@@H](CCn3cc([C@H](O)c4ccccc4)nn3)O[C@]3(C(=O)N(c4ccccc4)c4ccccc43)[C@H]2C)cc1`, the composite z-score in [1] was 0.548; in test [2] it was -0.016; in test [3], -0.142; in test [5], 0.23; in test [6] it was -0.15; in [7], -0.302. The composite z-score in test [8] was 0.115; in [9], 0.181; in test [10], 0.372. For the same molecule, in test [4], the z-score is -1.18 (inactive).
For `[N-]=[N+]=NCc1ccccc1[C@@H]1OC(c2ccc(OCCCO)cc2)=N[C@]1(Cc1ccccc1)C(=O)NCCN1CCOCC1`, the composite z-score in test [1] is 1.03; in test [2], 0.657; in test [3] it was 0.58; in test [5], 0.868; in test [6] it was 0.616; in test [7], -0.102. Also, the composite z-score in test [8] is 0.567; in test [9], -0.383; in test [10], 0.798. In [4], the z-score is 0.0496 (inactive).

The values above are taken from PubChem BioAssay.
